# Results taken from PubChem BioAssay (Tox21).
# Results filed as inconclusive are left out. Entries that show only a call come without a potency. Active and inactive are the calls of the source. Calls come from the whole dose curve; as a rule, active = well fitted curve in the direction sought with a large enough effect in the repeat runs; inconclusive = weak or mixed curves; inactive = no such curve, though single readings can be large; an effect the other way counts as inactive or inconclusive.
# Tests used:
# [1] = A CellTox Green Cytotoxicity Assay to monitor cytotoxicity in HEK293 cells - 40 hour (AID 1224871); note: nearly all actives have a fitted effect of over 45% in size; note: potency is the fitted concentration of half-maximal effect
# Outline: (§1)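 Nonlytic real-time cytotoxicity: HEK293 + CellTox Green reagent plated, 5 h preincubation, pintool compound addition (23 nL in DMSO), 37 C for 40 h, fluorescence measured at successive time points.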
# [2] = qHTS RealTime-Glo MT Cell Viability Assay in HepG2 cells - 8 hour (AID 1224873); note: nearly all actives have a fitted effect of over 55% in size
# Outline: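 HepG2 cells (600/well) mixed with RealTime-Glo MT reagent, settled 5 h at 37 C/5% CO2 before compound addition. Nonlytic NanoLuc luminescence from viable-cell prosubstrate reduction read repeatedly during 40 h treatment at 37 C.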
# [3] = qHTS RealTime-Glo MT Cell Viability Assay in HepG2 cells - 32 hour (AID 1224877); note: nearly all actives have a fitted effect of over 55% in size; note: potency is the fitted concentration of half-maximal effect
# Outline: (§2)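 Viability was tracked continuously by NanoLuc luminescence from prosubstrate reduced by living HepG2 cells, at successive time points over 40 h of compound exposure. Cells with reagent were preincubated 5 h at 37 °C before compound addition.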
# [4] = qHTS RealTime-Glo MT Cell Viability Assay in HEK293 cells - 0 hour (AID 1224880); note: nearly all actives have a fitted effect of over 45% in size; note: potency is the fitted concentration of half-maximal effect
# Outline: (§3)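 Cells were seeded together with NanoLuc luciferase and a prosubstrate that viable cells reduce to a luciferase substrate. After a 5 h incubation at 37 C/5% CO2, compounds were added and luminescence was measured repeatedly during 40 h of treatment.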
# [5] = A CellTox Green Cytotoxicity Assay to monitor cytotoxicity in HEK293 cells - 32 hour (AID 1224881); note: nearly all actives have a fitted effect of over 40% in size; note: potency is the fitted concentration of half-maximal effect
# Outline: as §1
# [6] = A CellTox Green Cytotoxicity Assay to monitor cytotoxicity in HepG2 cells - 0 hour (AID 1224882); note: nearly all actives have a fitted effect of over 35% in size; note: potency is the fitted concentration of half-maximal effect
# Outline: (§4)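 Read-out is fluorescence of a cyanine dye excluded from live cells that stains DNA of dead HepG2 cells, with signal proportional to cytotoxicity. Plates were read at 0, 8, 16, 24, 32 and 40 h after compound addition.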
# [7] = A CellTox Green Cytotoxicity Assay to monitor cytotoxicity in HEK293 cells - 8 hour (AID 1224884); note: nearly all actives have a fitted effect of over 35% in size; note: potency is the fitted concentration of half-maximal effect
# Outline: as §1
# [8] = qHTS RealTime-Glo MT Cell Viability Assay in HepG2 cells - 16 hour (AID 1224885); note: nearly all actives have a fitted effect of over 50% in size; note: potency is the fitted concentration of half-maximal effect
# Outline: as §2
# [9] = qHTS RealTime-Glo MT Cell Viability Assay in HEK293 cells - 8 hour (AID 1224887); note: top concentration of the series differs between compounds; nearly all actives have a fitted effect of over 50% in size
# Outline: as §3
# [10] = qHTS RealTime-Glo MT Cell Viability Assay in HEK293 cells - 40 hour (AID 1224874); conditions: RealTime-Glo luminescence; max response: hits give low values; note: nearly all actives have a fitted effect of over 50% in size; note: potency is the fitted concentration of half-maximal effect
# Outline: as §3
# [11] = A CellTox Green Cytotoxicity Assay to monitor cytotoxicity in HepG2 cells - 16 hour (AID 1224876); note: nearly all actives have a fitted effect of over 45% in size; note: potency is the fitted concentration of half-maximal effect
# Outline: as §4
# [12] = A CellTox Green Cytotoxicity Assay to monitor cytotoxicity in HepG2 cells - 24 hour (AID 1224878); note: nearly all actives have a fitted effect of over 45% in size; note: potency is the fitted concentration of half-maximal effect
# Outline: as §4
# [13] = A CellTox Green Cytotoxicity Assay to monitor cytotoxicity in HepG2 cells - 32 hour (AID 1224883); note: nearly all actives have a fitted effect of over 50% in size; note: potency is the fitted concentration of half-maximal effect
# Outline: as §4
# [14] = qHTS RealTime-Glo MT Cell Viability Assay in HEK293 cells - 24 hour (AID 1224886); note: nearly all actives have a fitted effect of over 50% in size; note: potency is the fitted concentration of half-maximal effect
# Outline: (§5)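 Viability tracked continuously by luminescence as live cells reduce a prosubstrate for NanoLuc; HEK293 cells preincubated 5 h, compound-treated at 37 C, and read at 0, 8, 16, 24, 32 and 40 h.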
# [15] = A CellTox Green Cytotoxicity Assay to monitor cytotoxicity in HEK293 cells - 16 hour (AID 1224888); note: nearly all actives have a fitted effect of over 35% in size; note: potency is the fitted concentration of half-maximal effect
# Outline: as §1
# [16] = qHTS RealTime-Glo MT Cell Viability Assay in HepG2 cells - 0 hour (AID 1224889); note: nearly all actives have a fitted effect of over 50% in size; note: potency is the fitted concentration of half-maximal effect
# Outline: as §2
# [17] = A CellTox Green Cytotoxicity Assay to monitor cytotoxicity in HepG2 cells - 8 hour (AID 1224890); note: nearly all actives have a fitted effect of over 45% in size
# Outline: as §4
# [18] = A CellTox Green Cytotoxicity Assay to monitor cytotoxicity in HEK293 cells - 24 hour (AID 1224875); note: nearly all actives have a fitted effect of over 45% in size; note: potency is the fitted concentration of half-maximal effect
# Outline: as §1
# [19] = A CellTox Green Cytotoxicity Assay to monitor cytotoxicity in HepG2 cells - 40 hour (AID 1224879); note: nearly all actives have a fitted effect of over 40% in size; note: potency is the fitted concentration of half-maximal effect
# Outline: as §4
# [20] = qHTS RealTime-Glo MT Cell Viability Assay in HEK293 cells - 16 hour (AID 1224872)
# Outline: as §5
smiles,measurement,setting,value
CCCCN1CCCC1C(=O)Nc1c(C)cc(C)cc1C (stereo not drawn),Potency,[1],16.9 µM (active)
same,Potency,[2],inactive
same,Potency,[3],inactive
same,Potency,[4],inactive
same,Potency,[5],16.9 µM (active)
same,Potency,[6],23.9 µM (active)
same,Potency,[7],15.1 µM (active)
same,Potency,[8],inactive
same,Potency,[9],inactive
Cc1ccccc1S,Potency,[1],inactive
same,Potency,[2],inactive
same,max response,[10],-6.46% (inactive)
same,Potency,[11],inactive
same,Potency,[3],inactive
same,Potency,[12],inactive
same,Potency,[4],inactive
same,Potency,[5],inactive
same,Potency,[6],inactive
same,Potency,[13],inactive
same,Potency,[7],inactive
same,Potency,[8],inactive
same,Potency,[14],inactive
same,Potency,[9],inactive
same,Potency,[15],inactive
same,Potency,[16],inactive
same,Potency,[17],inactive
CN1CCCC(CC2c3ccccc3Sc3ccccc32)C1 (stereo not drawn),Potency,[1],23.9 µM (active)
same,Potency,[2],inactive
same,Potency,[10],23.9 µM (active)
same,Potency,[18],23.9 µM (active)
same,Potency,[11],23.9 µM (active)
same,Potency,[3],23.9 µM (active)
same,Potency,[12],21.3 µM (active)
same,Potency,[19],23.9 µM (active)
same,Potency,[5],23.9 µM (active)
same,Potency,[6],inactive
same,Potency,[13],21.3 µM (active)
same,Potency,[7],inactive
same,Potency,[14],23.9 µM (active)
same,Potency,[9],inactive
same,Potency,[15],23.9 µM (active)
C[C@@H](CN(C)C)CN1c2ccccc2Sc2ccccc21,Potency,[1],16.9 µM (active)
same,Potency,[2],inactive
same,Potency,[10],23.9 µM (active)
same,Potency,[18],inactive
same,Potency,[11],23.9 µM (active)
same,Potency,[12],26.8 µM (active)
same,Potency,[19],26.8 µM (active)
same,Potency,[5],13.4 µM (active)
same,Potency,[6],inactive
same,Potency,[13],26.8 µM (active)
same,Potency,[7],inactive
same,Potency,[9],inactive
same,Potency,[15],inactive
same,Potency,[17],inactive
CN(C)CCN1C(=O)c2ccccc2N(C)c2ccccc21,Potency,[1],inactive
same,Potency,[2],inactive
same,max response,[10],-6.83% (inactive)
same,Potency,[18],inactive
same,Potency,[11],inactive
same,Potency,[3],inactive
same,Potency,[12],inactive
same,Potency,[19],inactive
same,Potency,[4],inactive
same,Potency,[6],inactive
same,Potency,[13],inactive
same,Potency,[7],inactive
same,Potency,[8],inactive
same,Potency,[14],inactive
same,Potency,[9],inactive
same,Potency,[15],inactive
same,Potency,[16],inactive
same,Potency,[17],inactive
NNC(=O)CP(=O)(c1ccccc1)c1ccccc1,Potency,[1],inactive
same,Potency,[2],inactive
same,max response,[10],-3.49% (inactive)
same,Potency,[11],inactive
same,Potency,[3],inactive
same,Potency,[12],inactive
same,Potency,[4],inactive
same,Potency,[5],inactive
same,Potency,[13],inactive
same,Potency,[7],inactive
same,Potency,[14],inactive
same,Potency,[9],inactive
same,Potency,[15],inactive
same,Potency,[16],inactive
CC(C)(c1ccccc1)c1ccccc1,Potency,[1],51.1 µM (active)
same,Potency,[2],inactive
same,max response,[10],-9.58% (inactive)
same,Potency,[18],51.1 µM (active)
same,Potency,[11],inactive
same,Potency,[3],inactive
same,Potency,[12],inactive
same,Potency,[19],inactive
same,Potency,[4],inactive
same,Potency,[6],inactive
same,Potency,[13],inactive
same,Potency,[14],inactive
same,Potency,[16],inactive
CCCCCC[C@@H](O)C/C=C\CCCCCCCC(=O)OCC(O)CO (stereo partly drawn),Potency,[1],inactive
same,Potency,[2],inactive
same,max response,[10],10.7% (inactive)
same,Potency,[18],inactive
same,Potency,[11],inactive
same,Potency,[3],inactive
same,Potency,[12],inactive
same,Potency,[4],inactive
same,Potency,[5],inactive
same,Potency,[6],inactive
same,Potency,[13],inactive
same,Potency,[7],inactive
same,Potency,[8],inactive
same,Potency,[14],inactive
same,Potency,[9],inactive
same,Potency,[15],inactive
same,Potency,[16],inactive
same,Potency,[17],inactive
CO/N=C(/C(=O)N[C@@H]1C(=O)N2C(C(=O)O)=C(COC(N)=O)CS[C@H]12)c1ccco1,Potency,[1],inactive
same,Potency,[2],inactive
same,max response,[10],10.8% (inactive)
same,Potency,[11],inactive
same,Potency,[3],inactive
same,Potency,[12],inactive
same,Potency,[19],inactive
same,Potency,[4],inactive
same,Potency,[5],inactive
same,Potency,[6],inactive
same,Potency,[13],inactive
same,Potency,[7],inactive
same,Potency,[8],inactive
same,Potency,[14],inactive
same,Potency,[9],inactive
same,Potency,[15],inactive
same,Potency,[16],inactive
COc1ccccc1N1CCN(CC(O)COc2cccc3ccccc23)CC1 (stereo not drawn),Potency,[1],inactive
same,Potency,[2],inactive
same,Potency,[18],inactive
same,Potency,[19],30.1 µM (active)
same,Potency,[4],inactive
same,Potency,[5],inactive
same,Potency,[13],26.8 µM (active)
same,Potency,[7],inactive
same,Potency,[8],inactive
same,Potency,[9],inactive
same,Potency,[15],inactive
same,Potency,[17],inactive
CC(C)C=O,Potency,[1],inactive
same,Potency,[2],inactive
same,max response,[10],0.0745% (inactive)
same,Potency,[11],inactive
same,Potency,[3],inactive
same,Potency,[12],inactive
same,Potency,[19],inactive
same,Potency,[4],inactive
same,Potency,[5],inactive
same,Potency,[13],inactive
same,Potency,[7],inactive
same,Potency,[8],inactive
same,Potency,[14],inactive
same,Potency,[9],inactive
same,Potency,[15],inactive
same,Potency,[17],inactive
CCOC(=O)C1=C(C)NC(C)=C(C(=O)OC)C1c1cccc(Cl)c1Cl (stereo not drawn),Potency,[1],inactive
same,Potency,[18],inactive
same,Potency,[11],inactive
same,Potency,[12],inactive
same,Potency,[19],inactive
same,Potency,[4],5.35 µM (active)
same,Potency,[5],inactive
same,Potency,[6],inactive
same,Potency,[13],inactive
same,Potency,[7],inactive
same,Potency,[8],19 µM (active)
same,Potency,[9],inactive
same,Potency,[15],inactive
same,Potency,[17],inactive
Cc1ccccc1N=C(N)Nc1ccccc1C,Potency,[20],inactive
same,Potency,[2],inactive
same,max response,[10],-12.1% (inactive)
same,Potency,[18],inactive
same,Potency,[11],inactive
same,Potency,[3],inactive
same,Potency,[12],inactive
same,Potency,[4],inactive
same,Potency,[6],inactive
same,Potency,[13],inactive
same,Potency,[7],inactive
same,Potency,[8],inactive
same,Potency,[14],inactive
same,Potency,[9],inactive
same,Potency,[15],inactive
same,Potency,[16],inactive
same,Potency,[17],inactive
CC1=C(Br)C(=O)C(Br)=C/C1=C(/c1ccccc1S(=O)(=O)O)c1cc(Br)c(O)c(Br)c1C,Potency,[20],inactive
same,Potency,[2],inactive
same,max response,[10],1.66% (inactive)
same,Potency,[11],inactive
same,Potency,[3],inactive
same,Potency,[12],inactive
same,Potency,[19],inactive
same,Potency,[4],33.3 µM (active)
same,Potency,[5],inactive
same,Potency,[6],inactive
same,Potency,[13],inactive
same,Potency,[7],inactive
same,Potency,[14],inactive
same,Potency,[9],inactive
same,Potency,[15],inactive
same,Potency,[16],16.7 µM (active)
same,Potency,[17],inactive
O=c1cc(-c2ccccc2)oc2ccc3ccccc3c12,Potency,[20],inactive
same,Potency,[2],inactive
same,max response,[10],-4.42% (inactive)
same,Potency,[18],inactive
same,Potency,[11],24.5 µM (active)
same,Potency,[3],inactive
same,Potency,[12],24.5 µM (active)
same,Potency,[4],inactive
same,Potency,[6],inactive
same,Potency,[13],21.9 µM (active)
same,Potency,[8],inactive
same,Potency,[14],inactive
same,Potency,[9],inactive
same,Potency,[16],inactive
O=C(O)CCc1nc(-c2ccccc2)c(-c2ccccc2)o1,Potency,[20],inactive
same,Potency,[2],inactive
same,max response,[10],0.935% (inactive)
same,Potency,[18],inactive
same,Potency,[11],inactive
same,Potency,[3],inactive
same,Potency,[12],inactive
same,Potency,[19],inactive
same,Potency,[4],inactive
same,Potency,[6],inactive
same,Potency,[13],inactive
same,Potency,[7],inactive
same,Potency,[8],inactive
same,Potency,[14],inactive
same,Potency,[9],inactive
same,Potency,[15],inactive
same,Potency,[16],inactive
same,Potency,[17],inactive
